Laboratory results from the OligoGym collection.

These sequences were tested against RYR2 (assay: pooled miR-30 sensor sort-seq; sequence = guide strand). Details: shRNA.
Further: reference of the scale not given here.

Sequence	sensor-assay potency score (higher = more potent)
TATGCTATGATTTTCTTCCAGA	-0.61
TAAGTTGTAATTGCGCTCCTGT	0.62
TAAATCACTGTTTCCATCCAGA	0.11
TTCAGTGTGAACATCATGGTGT	0.656
TAGTACATAGTGAACTGCGATG	-0.997
TTTTATTGTAGAATTTTCGGAA	-0.252
TTTTGTACTCGGTTCCACCTGA	0.606
TTGCAGTCCACAACCAGCCAAA	-1.35
TTTAGTAGCTTCTTTGTCTTTG	0.401
TTCACTTGAACTTCTCGTGGGG	0.903

These sequences were tested against S100A11 in the same assay as above. Details: shRNA.

Sequence	sensor-assay potency score (higher = more potent)
AGTGTAGTTATAACCATCCTTT	-1.48
ATCTAGCTGACCATCACTGTTG	-0.625
AAATTCTGAGAAATCTAGCTGA	0.4
TTCTGGTTCTTTGTGAAGGCAG	-0.487
TTGTGAAGGCAGCTAGTTCTGT	-0.251
ATCCTTTCCAGCATACTTCTGG	-0.568
TAGTTCTGTATTCATGAAGCTT	-0.971
AAGCTTAGGAACTCTGTCTTGG	0.352
TCCAGTTTCTTCATCATGCGGT	-0.21
AATTCTGAGAAATCTAGCTGAC	-0.15
TATAACCATCCTTTCCAGCATA	-1.17

Each sequence was assayed against S100A4 in the same assay as above. Details: shRNA.

Sequence	sensor-assay potency score (higher = more potent)
TTCGTTACACATCATGGCGATG	-1.19
TTGAGCTTGAACTTGTCACCCT	0.789
TTGCTCAGCATCAAGCACGTGT	-0.253
TTGTTGAGCTTGAACTTGTCAC	-0.424
TTGAACTTGTCACCCTCTTTGC	-0.681
TACTCTTGGAAGTCCACCTCGT	0.392
TTTATTGAACTTGCTCAGCATC	-1.33
TGACTTGTTGAGCTTGAACTTG	-1.01
TTACACATCATGGCGATGCAGG	-0.526
TCAGCTTCTGGAAAGCAGCTTC	0.395
TGAGCTTGAACTTGTCACCCTC	0.664
TAGTTCTGACTTGTTGAGCTTG	-0.701

What follows are sequences tested against S100P in the same assay as above. Details: shRNA.

Sequence	sensor-assay potency score (higher = more potent)
TTGGTCAGGGTCTGCGTGCTGC	-0.458
TTGAGCAATTTATCCACGGCAT	-0.537
TGTCTTTTCCACTCTGCAGGAA	-0.419
TCCATTGGCGTCCAGGTCCTTG	-1.46
TACTTGTGACAGGCAGACGTGA	-0.639
TTCCACTCTGCAGGAAGCCTGG	-1.03
TAATCAGAGGTACATGAGCAGG	-1.43
